Bioassay records (PubChem)
ELG1 DNA repair: ELG1-dependent DNA repair inhibition. HEK293T ELG1-luciferase reporter, luminescence, 16 h; DNA damage induced by 5-fluorouridine. Potency, µM (titrated, usually from 46.1 µM), usual class: inhibitors. 330,000 tested, 2.3% active; further: nearly all actives have a fitted effect of over 55% in size
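Luminescence from the luciferase reporter, measured 30 min after ONE-Glo reagent at room temperature, was the read-out. Beforehand, 2,000 cells per well were exposed for 16 hr at 37 °C to 5-fluorouridine together with compound or vehicle.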
Rango complex inh: prevents formation of the Rango-importin beta complex | Q14974 | Rango CFP/YFP FRET sensor + importin beta, 45 min | Potency, µM (titrated, usually from 92.2 µM) | 340,000 tested, 0.031% active | AID 540263; calls by dose curve; further: nearly all actives have a fitted effect of over 15% in size
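FRET biosensor (snurportin 1 IBB flanked by EYFP and cerulean), 50 nM, with compound 5 min, then 0.125 microM importin beta in PBS, 1 mM DTT, 0.02% Tween-20, 0.1% BSA. CFP/YFP ratio read after 45 min at room temperature; pre-read flags interference.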
PKM2 act: PKM2 (human) enzyme activation; Potency, µM (highest dose often 57.5 µM), usual class: activators; 260,000 tested, 0.34% active; purified PKM2, Kinase-Glo ATP luminescence, activation; response scale: 0% is enzyme alone, no compound; P14618; further: nearly all actives have a fitted effect of over 55% in size
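Purified hPK-M2 (>95% pure) converted ADP (0.1 mM final) to ATP with 0.5 mM PEP in 50 mM imidazole pH7.2, KCl, MgCl2, Tween 20, BSA; 1 h at room temperature. ATP detected by Kinase-Glo luminescence.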
Tb PFK inh: inhibitors of T. brucei phosphofructokinase | T. brucei PFK, ADP-Glo luminescence | Potency, µM (highest dose often 57.5 µM), actives largely listed as inhibitors | 330,000 tested, 0.17% active | AID 485367; further: nearly all actives have a fitted effect of over 60% in size
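Compounds were pin-transferred as a titration series up to 57 uM into substrate buffer (0.5 mM F6P, 0.1 mM ATP, pH 8.0), then 1.25 nM PFK was added and reactions ran 45 min before ADP-Glo detection.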
Tb PGK inh: inhibitors of T. brucei phosphoglycerate kinase; P07378; PGK/GAPDH coupled, Kinase-Glo luminescence, 60 min; Potency, µM (top dose mostly 57.5 µM), most hits filed as inhibitors; 380,000 tested, 0.043% active; further: nearly all actives have a fitted effect of over 60% in size
Target sequence (P07378 whole entry, looked up): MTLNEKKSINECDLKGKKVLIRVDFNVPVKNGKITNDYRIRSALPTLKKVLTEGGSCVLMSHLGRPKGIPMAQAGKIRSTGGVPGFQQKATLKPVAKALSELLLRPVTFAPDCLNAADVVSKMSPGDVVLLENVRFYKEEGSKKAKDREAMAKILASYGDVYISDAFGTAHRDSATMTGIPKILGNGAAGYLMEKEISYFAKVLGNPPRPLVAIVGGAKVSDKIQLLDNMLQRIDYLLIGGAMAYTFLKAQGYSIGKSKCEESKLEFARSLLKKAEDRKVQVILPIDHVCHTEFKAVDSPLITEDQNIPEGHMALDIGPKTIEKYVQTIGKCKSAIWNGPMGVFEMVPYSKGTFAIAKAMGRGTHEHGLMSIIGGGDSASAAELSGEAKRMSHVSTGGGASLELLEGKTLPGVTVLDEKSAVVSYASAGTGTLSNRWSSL
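Recombinant glycosomal PGK reaction used 1,3-bisphosphoglycerate generated in-well by GAPDH (100nM final) in 100mM TEA pH 7.6, 5mM MgCl2, 0.01% Tween-20. After 60 minutes at room temperature, ATP was read by Kinase-Glo Plus luminescence end-point.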
Rango dissoc inh: inhibition of RanGTP-driven Rango-importin beta dissociation | Biochemical FRET Rango-importin beta, RanGTP-induced dissociation | Potency, µM (series often up to 46.1 µM) | 340,000 tested, 0.071% active; calls by dose curve; further: nearly all actives have a fitted effect of over 45% in size
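Compounds sat 5 min at room temperature with 0.1 uM Rango biosensor plus 0.25 uM importin beta, then FRET pre-read. RanGTP-RCC1 (0.6 uM Ran, 2mM GTP, 0.2 uM RCC1) added for 45 min, and the CFP/YFP post-read measured blocked complex dissociation.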
Each line names hits and unclear results; the compound was inactive in the other large screens. An excerpt weighted towards active compounds, which were near 2.4% of everything screened. Unless noted, the call rests on the fitted dose curve; in most records, active means well fitted curve in the direction sought with a large enough effect; inconclusive means small, poorly fitted or top-dose-only effect, or another doubt; inactive means no such curve, though single readings can be large; an effect the other way counts as inactive or inconclusive.

Cc1ccc(C(=O)n2c(N)nc3ccccc32)cc1	ELG1 DNA repair inconclusive, Tb PGK inh inconclusive
CC/C(=N\Nc1ccccc1)c1c(O)[nH]c(=O)[nH]c1=O	ELG1 DNA repair 4.1µM
CCOP(=O)(OCC)/C(C#N)=C/c1ccc(-c2ccc(F)cc2F)o1	ELG1 DNA repair inconclusive, Rango complex inh inconclusive, Rango dissoc inh inconclusive
COc1ccc(C)cc1NC(=O)c1c(C)nn(Cc2ccccc2)c1Cl	ELG1 DNA repair 15µM
CCC(=O)c1ccc(OCC(=O)N2CCN(CC(=O)Nc3ccccc3C(F)(F)F)CC2)cc1	ELG1 DNA repair 16µM (no result: PKM2 act)
CC(=NCc1ccc2c(c1)OCO2)c1c(O)n(Cc2ccccc2)c(=O)[nH]c1=O	ELG1 DNA repair inconclusive, Rango complex inh inconclusive, PKM2 act 25µM
COc1cc(CC2(CCc3ccncc3)C(=O)NC(=O)NC2=O)cc(OC)c1OC	none
CCCN1[C@H](C(=O)OC)C[C@@H]2CC[C@@H](O)C[C@@H]21	none (no result: ELG1 DNA repair, Rango complex inh, Tb PFK inh, Tb PGK inh, Rango dissoc inh)
Nc1c(C(=O)OCc2ccccc2)c2nc3ccccc3nc2n1Cc1cccs1	ELG1 DNA repair 21µM
Cc1cc(=O)n(-c2ccccc2)n1C	ELG1 DNA repair inconclusive (no result: PKM2 act)
NC(=O)c1sc2nc3c(c(-c4cccs4)c2c1N)CCCC3	ELG1 DNA repair 2.3µM (no result: Rango complex inh, Tb PGK inh, Rango dissoc inh)
CNC(=O)c1cccn(Cc2cc(C(F)(F)F)cc(C(F)(F)F)c2)c1=O	ELG1 DNA repair 6.5µM
CN(c1ccccc1)S(=O)(=O)c1cccc(C(=O)N2CCN(c3ccccn3)CC2)c1	ELG1 DNA repair inconclusive
O=C(C[N+]12CCC(CC1)C(OC(=O)c1ccccc1)C2)c1ccc([N+](=O)[O-])cc1 (stereo not drawn)	ELG1 DNA repair inconclusive
COc1ccc(CCn2c(O)c(/C=N/N3CCOCC3)c(=O)[nH]c2=O)cc1OC	ELG1 DNA repair 18µM
CCCCn1c(=O)c(C=Nc2ccc(Cl)cc2)c(O)n(Cc2ccco2)c1=O	none
O=C(NCc1ccccc1)Oc1cccc(Cl)c1	ELG1 DNA repair inconclusive
CN1C2CCC1/C(=C/c1ccccn1)C(=O)/C2=C\c1ccccn1	ELG1 DNA repair 1.8µM
N#CCCN(C(=O)COC(=O)c1ccc2c(c1)NC(=O)CS2)c1ccc2c(c1)OCCO2	ELG1 DNA repair inconclusive
CCC(=NCc1ccc2c(c1)OCO2)c1c(O)n(C2CCCCC2)c(=O)[nH]c1=O	ELG1 DNA repair 21µM, Rango dissoc inh inconclusive
Cc1ccc2c(Cl)cc(Cl)c(OCC(=O)N(C(C)C)C(C)C)c2n1	ELG1 DNA repair 26µM
COc1cc(OC)cc(C(=O)Nc2ccc(Cl)cc2C(=O)c2ccccc2Cl)c1	none (no result: ELG1 DNA repair, Rango complex inh, PKM2 act, Tb PFK inh, Rango dissoc inh)
COc1ccc(C2=CCC3CCCCN3C2)cc1OC (stereo not drawn)	ELG1 DNA repair inconclusive, Rango dissoc inh inconclusive (no result: PKM2 act)
CN1C(=O)NC(=O)/C(=C\c2ccc([N+](=O)[O-])o2)C1=O	Tb PGK inh inconclusive
CCCCCNc1c(C(=O)OCC)c(=O)[nH]c2ccccc12	ELG1 DNA repair inconclusive
O=C(c1ccc(Cl)cc1)C1CCCN(Cc2ccc3c(c2)OCCO3)C1 (stereo not drawn)	none
COc1ccc(CNCCc2c(C)[nH]c3ccc(OC(F)(F)F)cc23)c(OC)c1	ELG1 DNA repair 1µM (no result: PKM2 act)
CCCCn1c(=O)c(C=Nc2cc([N+](=O)[O-])ccc2OC)c(O)n(CCCCl)c1=O	ELG1 DNA repair 21µM
Cc1cc(=O)oc2cc(OCC(=O)N3CCN(C(C)c4ccccc4)CC3)c(Cl)cc12 (stereo not drawn)	ELG1 DNA repair 21µM, Rango complex inh inconclusive (no result: PKM2 act)
CCN(CC)C(=O)c1ccc2c(c1)C1C(Cl)C(Sc3ccccc3[N+](=O)[O-])CC1C(C(=O)O)N2 (stereo not drawn)	none
COC(=O)C[C@]1(C(=O)OC)CN(C#N)N(c2ccc(Cl)cc2)C12c1ccccc1-c1ccccc12	ELG1 DNA repair 26µM
CCC(=NCCO)c1c(O)n(C2CCCCC2)c(=O)[nH]c1=O	ELG1 DNA repair inconclusive
COc1ccc(OC)c(CCNCc2c(C(=O)O)c(C)n(Cc3ccc(F)cc3Cl)c2C)c1	none (no result: ELG1 DNA repair, Rango complex inh, PKM2 act, Tb PFK inh, Rango dissoc inh)
COc1cc2c(cc1OC)-c1c(OC)c(OC)c(OC)c3ccnc(c13)C2=O	ELG1 DNA repair 6.5µM
CN1C(=O)NC(=O)/C(=C/c2ccc([N+](=O)[O-])o2)C1=O	Rango complex inh inconclusive, Tb PFK inh inconclusive, Tb PGK inh 14µM
O=C(C[N+]12CCC(CC1)C(CO)C2)c1ccc([N+](=O)[O-])cc1 (stereo not drawn)	ELG1 DNA repair 9.2µM
O=C(OCC(=O)N1CCCCC1)c1cc(S(=O)(=O)N2CCOCC2)c(Cl)cc1Cl	ELG1 DNA repair inconclusive (no result: PKM2 act)
O=C(CN1CC(c2ccccc2)CC1=O)NCc1ccc(F)cc1 (stereo not drawn)	none
Cc1[nH]c2ccc(OC(=O)N3CCOCC3)cc2c1C(=O)OC(C)C	ELG1 DNA repair inconclusive
Cc1ccc(N2C(=O)NC(=O)/C(=C/c3ccoc3)C2=O)cc1	Rango complex inh inconclusive, Tb PFK inh inconclusive, Tb PGK inh 11µM, Rango dissoc inh inconclusive
O=C1NCCOC(=O)[C@@H](Cc2ccc(F)cc2)CC/C=C/C[C@@H]1CC(=O)N(CCO)Cc1ccccc1	none (no result: PKM2 act)
CC(=O)c1ccc2c(c1)OCO2	none
O=C(c1ccc2c(c1)N(Cc1ccc(F)cc1)CCS2)N1CCC2(CC1)OCCO2	none
O=C(c1cccc(Cl)c1)C1CCCN(Cc2ccon2)C1 (stereo not drawn)	ELG1 DNA repair 0.58µM
CCN(CC)C(=O)c1ccc2c(c1)C1C=CCC1C(C(=O)O)N2 (stereo not drawn)	Rango complex inh inconclusive, Tb PFK inh inconclusive, Tb PGK inh 18µM, Rango dissoc inh inconclusive (no result: PKM2 act)
CCCn1c(=O)n(C)c(=O)c2c(SCC(=O)NC34CC5CC(CC(C5)C3)C4)nc(CC(C)C)nc21	ELG1 DNA repair 23µM
COc1ccc(-c2nc3ccc(C(=O)N4CCC5(CC4)OCCO5)cc3nc2-c2ccc(OC)cc2)cc1	ELG1 DNA repair 16µM (no result: PKM2 act)
O=C1Nc2ccccc2/C1=C/c1nc2ccccc2c(=O)n1-c1ccc(O)cc1	ELG1 DNA repair 18µM
c1ccc(-c2[nH]c(-c3ccccc3)[n+](CC3CO3)c2-c2ccccc2)cc1 (stereo not drawn)	ELG1 DNA repair 23µM
